In PubChem BioAssay (NCI):
Several values for one entry are separate records, joined by “and”; a condition that tells them apart may be missing. Identical values can stand only once. This is part of a sample that, as a whole, favours compounds with a hit. Of some 79,000 tested, about 15% had one in any assay. Activity calls are given as the source filed them. No stated cut-off is given here; in the data, active means growth inhibition above about 70%; inactive means the rest.

What was measured:
[1] = NCI Yeast Anticancer Drug Screen. Data for the rad50 strain (AID 155);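 further: 0% = growth of vehicle-only cultures of the same strain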; details: S. cerevisiae rad50 strain growth inhibition, hits give high values; at 50.0 µM unless noted
Outline: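 Cells are treated with compound, grown, and their growth is then scored against vehicle-only cultures of the same repair-deficient yeast strain.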

[2] = NCI Yeast Anticancer Drug Screen. Data for the mec2-1 strain (AID 157); details: S. cerevisiae mec2-1 strain, hits give high values; at 50.0 µM unless noted
Outline: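 Yeast mec2-1 mutant treated with compound. Readout: growth inhibition vs vehicle controls.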

[3] = NCI Yeast Anticancer Drug Screen. Data for the sgs1 mgt1 strain (AID 161);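 further: 0% = growth of cultures given vehicle only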; details: S. cerevisiae sgs1 mgt1 strain, hits give high values; at 50.0 µM unless noted
Outline: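 Read-out: growth inhibition vs vehicle controls. Cells: mutant yeast strain deficient in DNA damage repair.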

[4] = NCI Yeast Anticancer Drug Screen. Data for the cln2 rad14 strain (AID 165);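 further: 0% = growth equal to vehicle treated cultures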; details: S. cerevisiae cln2 rad14 strain, hits give high values; at 50.0 µM unless noted
Outline: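 cln2 rad14 yeast strain; compound exposure; growth inhibition read vs vehicle controls.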

[5] = NCI Yeast Anticancer Drug Screen. Data for the bub3 strain (AID 167); details: S. cerevisiae bub3 mutant strain, hits give high values; at 50.0 µM unless noted
Outline: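 Part of a panel of yeast mutants defective in DNA damage repair or cell cycle regulation. Each strain is grown with compound, and inhibition is calculated relative to solvent-treated cultures.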

[6] = NCI Yeast Anticancer Drug Screen. Data for the mlh1 rad18 strain (AID 175); details: S. cerevisiae mlh1 rad18 strain growth inhibition, hits give high values; at 50.0 µM unless noted
Outline: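 Yeast w/ defined DNA-repair lesions; compound exposure; growth vs vehicle controls → % inhibition.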

Measured: growth inhibition

OC1(c2cccc(C(F)(F)F)c2)CCN(C2CC2c2ccccc2)CC1 (stereo unspecified)
active: [1] 87.2% | [2] 77.7% | [3] 90.8% | [4] 85.1% | [5] 84.3% | [6] 81.5%

CCCCCCCCCCCCCCCCCC(=O)N/N=C\c1c(O)ccc2ccccc12
inactive: [1] 21.4% | [2] 11.7% | [3] 4.85% | [4] 2.15% | [5] -10.1% | [6] 20.2%

Cc1ccc(C(=O)C[n+]2ccc3ccccc3c2)c(O)c1
inactive: [1] -17.1% | [2] -17.9% | [3] -20.2% | [4] -51.9% | [5] -14.3% | [6] 1.25%

O=C(CC(=O)c1cc(Cl)ccc1O)c1ccc2ccccc2n1
inactive: [1] -0.35% | [2] 13.2% | [3] 18.8% | [4] -21.8% | [5] -2.85% | [6] 22.4%

O=C(Cc1nc2ccccc2o1)C(=O)Nc1ccccc1C(F)(F)F
inactive: [1] -16.5% | [2] -4.9% | [3] -2.8% | [4] 7.2% | [5] 2.75% | [6] 17.6%

NC(CCn1cnc2c(=O)[nH]cnc21)C(=O)O (stereo unspecified)
inactive: [1] 4.1% | [2] 10.3% | [3] 6.7% | [4] -31.6% | [5] -12.8% | [6] -11.7%

CC(C)N1C(=O)N(Cl)C2C1N(Cl)C(=O)N2Cl (stereo unspecified)
inactive: [1] 15% | [2] -0.4% | [3] -6.7% | [4] 22.6% | [5] -3.55% | [6] 53.9%

COC(=O)c1ccc(N=NN(C)CN=[N+]=[N-])cc1
inactive: [1] 13.3% | [2] 19.7% | [3] 21.2% | [4] -21.3% | [5] 11.3% | [6] 3.15%

Cc1cc(Cl)c(OCC(=O)O)cc1C
inactive: [1] -8.2% | [2] -9.45% | [3] -9.25% | [4] -8.3% | [5] -14.6% | [6] -1.9%

c1ccc2c(CC3NCCN3)cccc2c1
inactive: [1] -11.3% | [2] -32.2% | [3] -55.2% | [4] 10.8% | [5] -1.4% | [6] -13%

COc1ccc2ncccc2c1[N+](=O)[O-]
inactive: [1] -5.55% | [2] -44.3% | [3] -5.8% | [4] -14.5% | [5] -23.4% | [6] -18.6%

O=C(/C=C/c1ccc(O)c(O)c1)OC1CC(O)(C(=O)O)CC(O)C1O (stereo unspecified) (tested in a mixture with another compound)
inactive: [1] -26.6% | [2] -13.9% | [3] -9.35% | [4] -17.1% | [5] 4% | [6] -12.3%

CC(C)COC(=O)/C=C/c1ccccc1
inactive: [1] 19.8% | [2] 16.6% | [3] 20.6% | [4] 7.3% | [5] 2.9% | [6] 11.6%

C/C(=N\NC(=O)c1ccncc1)c1cc(Cl)ccc1Cl
inactive: [1] 2.9% | [2] 5.4% | [3] 4.65% | [4] 8.15% | [5] 0.35% | [6] 8.7%

CCCCCCCCC1OC1CCCCCCCCOCC(O)CO (stereo unspecified)
inactive: [1] 18.9% | [2] -9.95% | [3] -1.9% | [4] -1.2% | [5] -0.6% | [6] -1.6%

CC(=O)C1=CC2(OC3CCC(O)(C(=O)CO)C(C)O3)C(=O)c3c(cc4cccc(O)c4c3O)CC2C(O)C1O (stereo unspecified)
inactive: [1] -6.2% | [2] -1.05% | [3] 2.9% | [4] -21.2% | [5] 20.8% | [6] 9.65%

CC1(C)Oc2nc[nH]c(=O)c2C1c1ccccc1 (stereo unspecified)
inactive: [1] 2.55% | [2] -4.5% | [3] -0.4% | [4] -20.1% | [5] -19.4% | [6] 5.35%

CCCCCCCCCCCCCCCCCC(O)CCCCCCCCCCCCCCCCC
inactive: [1] -16.9% | [2] -8.45% | [3] -7.75% | [4] -47.2% | [5] 2.4% | [6] -8.25%

CC(=O)Nc1ccc2nc(SC(C)C)sc2c1
inactive: [1] 39.4% | [2] 7.7% | [3] 31.6% | [4] 17.4% | [5] 13.1% | [6] 19.9%

N=c1oc(-c2ccccc2)cc2ccccc12
inactive: [1] 29.8% | [2] -9.4% | [3] -12.3% | [4] -45.8% | [5] 15.6% | [6] 11.7%

NNC(=O)CCC(=O)O
inactive: [1] 0.75% | [2] -0.5% | [3] 1.7% | [4] -3.6% | [5] 12.7% | [6] -15.6%

CC(=O)Oc1cc(S(=O)(=O)Nc2n[nH]c(N)n2)c(S)cc1Cl
inactive: [1] -22.8% | [2] -18.3% | [3] -1.2% | [4] 11.7% | [5] -9.55% | [6] 8.45%

CC(=O)Nc1c(C)cc([N+](=O)[O-])c2ccccc12
inactive: [1] -0.7% | [2] -2.45% | [3] -14.9% | [4] -9.45% | [5] 8.05% | [6] -13.3%

O=c1c2cc(O)c(O)cc2oc2cc(O)c(C3OC(CO)C(O)C(O)C3O)c(O)c12 (stereo unspecified)
inactive: [1] 14.2% | [2] 1.1% | [3] -27.7% | [4] 6.45% | [5] -41.4% | [6] -77.1%

O=C(O)c1ccccc1-c1ccccc1
inactive: [1] -19.2% | [2] -36.1% | [3] -12.4% | [4] 4.3% | [5] -15.3% | [6] -1.9%

C[N+]1(C2C=CCC(c3ccccc3)C2[N+](=O)[O-])CCCC1 (stereo unspecified)
inactive: [1] 27.2% | [2] 9.95% | [3] 35.5% | [4] 15.2% | [5] -3.6% | [6] 10.9%

O=C(NC(CSC(c1ccccc1)(c1ccccc1)c1ccccc1)C(=O)O)OC(c1ccccc1)c1ccccc1 (stereo unspecified)
active: [1] 91.5% | [2] 95.6% | [3] 96.5% | [4] 89% | [5] 89.5% | [6] 96.5%

CN(Cc1ccccc1)c1cc(=O)n(C)c(=O)[nH]1
inactive: [1] 7.3% | [2] 15.8% | [3] 35.8% | [4] 14% | [5] 25.6% | [6] -6.8%

O=C(NSN1CCOCC1)c1ccccc1
inactive: [1] 38.8% | [2] 25.8% | [3] 30% | [4] -45.6% | [5] 2.5% | [6] 38%

COc1ccc(OC)c(NC(=O)C(=O)C(C(C)=O)c2nc3ccc(Cl)cc3[nH]c2=O)c1 (stereo unspecified)
inactive: [1] -12.8% | [2] 7.75% | [3] -15.5% | [4] 12% | [5] 2.5% | [6] -7.35%

CCCCCC1CC(C(C)=O)CN1c1ccc(F)cc1 (stereo unspecified)
inactive: [1] -0.95% | [2] 8.4% | [3] 11.8% | [4] 8.7% | [5] -1% | [6] -2%

CC(=O)[CH-]C(=O)c1ccccc1.CC(=O)[CH-]C(=O)c1ccccc1.CC[C@H](/C=C/C(C)[C@H]1CCC2[C@@H]3CC=C4C[C@@H]([O-])CC[C@]4(C)C3CC[C@@]21C)C(C)C.CC[C@H](/C=C/C(C)[C@H]1CCC2[C@@H]3CC=C4C[C@@H]([O-])CC[C@]4(C)C3CC[C@@]21C)C(C)C.Cl.[Ti+4] (stereo partly specified)
inactive: [1] 8% | [2] 2.65% | [3] 19.3% | [4] -12.1% | [5] 24.6% | [6] 9.55%

O=C1NC(=O)C2C3OC(C(Cl)C3Cl)C12 (stereo unspecified)
inactive: [1] 0.8% and 18.2% | [2] -19.5% and 11.5% | [3] -7.85% and 12.5% | [4] 20.4% and 42.7% | [5] -4.95% and 7.95% | [6] -7.85% and -1.25%

C=CCSC(=S)Nc1nc2ccc([N+](=O)[O-])cc2s1
inactive: [1] -4.1% | [2] 8.9% | [3] 7.45% | [4] 7.8% | [5] -10.8% | [6] -5.9%

CCOC(OCC)c1ccc(OC)c(OC)c1
inactive: [1] 13.5% | [2] -5.3% | [3] 8.95% | [4] -0.1% | [5] 3.45% | [6] 9.6%

N#CC(c1ccccc1)c1ccc(C(c2ccccc2)(c2ccccc2)C(C#N)c2ccccc2)cc1 (stereo unspecified)
inactive: [1] 17.4% | [2] 8.55% | [3] 13.9% | [4] 19.3% | [5] -4.8% | [6] 5.1%
